Experimental data from PubChem BioAssay AID2544 (Sanford-Burnham Center for Chemical Genomics, 2010).
Out of some 330,000 compounds screened, about 390 (0.12%) were called active.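 Rule for the calls: active = inhibition reaching a set limit with compound at 10 µM in the primary screen (cut at about 35% in these data); inactive = the rest.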 The entries come from a sample that favours actives as a whole.

target: Intestinal-type alkaline phosphatase (Homo sapiens) (UniProt P09923); experiment: human IAP inhibitors, primary screen, biochemical, luminescence, uHTS (AID 2544); settings: purified IAP, CDP-Star luminescence, 30 min; at 10 µM; active compounds read high;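 note: plate controls were DMSO wells with enzyme for no effect and no-enzyme buffer wells for full effect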
Sequence (P09923 whole entry, looked up): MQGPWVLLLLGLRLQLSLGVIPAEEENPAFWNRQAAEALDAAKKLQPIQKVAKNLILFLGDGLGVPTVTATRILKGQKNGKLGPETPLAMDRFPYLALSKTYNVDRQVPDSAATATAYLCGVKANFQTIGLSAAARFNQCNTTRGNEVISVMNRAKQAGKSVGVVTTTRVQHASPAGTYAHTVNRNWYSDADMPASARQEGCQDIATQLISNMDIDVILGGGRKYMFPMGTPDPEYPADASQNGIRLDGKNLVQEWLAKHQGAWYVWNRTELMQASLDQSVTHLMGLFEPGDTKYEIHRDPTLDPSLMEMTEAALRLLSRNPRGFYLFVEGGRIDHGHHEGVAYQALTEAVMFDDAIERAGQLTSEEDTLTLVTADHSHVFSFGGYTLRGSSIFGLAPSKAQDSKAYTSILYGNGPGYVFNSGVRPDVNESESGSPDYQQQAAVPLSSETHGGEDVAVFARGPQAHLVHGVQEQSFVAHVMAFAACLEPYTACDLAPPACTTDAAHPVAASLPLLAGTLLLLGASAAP

Compound | inhibition
Cc1ccc(N=C2SCCCN2C(=O)c2cccc(N3C(=O)CCC3=O)c2)cc1Cl | -21.5% (inactive)
CN(C)/C=C1\C=C(c2ccccc2)OC1=O | 0.7% (inactive)
CCCc1ccc(C(=O)[C@@H]2[C@@H](C(C)=O)N3c4ccc(F)cc4C=C[C@@H]3[C@@]23C(=O)Nc2ccccc23)cc1 | 0% (inactive)
CCOCc1nnc(NC(=O)CCS(=O)(=O)Cc2ccccc2)s1 | -9.2% (inactive)
O=C(CN(C(=O)c1csnn1)c1ccc(Br)cc1)NC1CCCC1 | -3.8% (inactive)
CN1C=CC=C/C1=C1\SC(=S)N(Cc2ccccc2)C1=O | -4.6% (inactive)
NS(=O)(=O)c1cccc(NC(=O)COC(=O)/C=C/c2ccco2)c1 | 5.2% (inactive)
CCC(C)N(C(=O)COC(=O)C1C(C(=O)OC)=C(C)NC(C)=C1C(=O)OC)C1CCS(=O)(=O)C1 (centres undefined) | -1.2% (inactive)
COc1ccc(CN2CCC(c3nc4ccc(Cl)cc4[nH]3)CC2)cc1 | -27.1% (inactive)
Cc1cc(C)c2c(n1)sc1c(=O)n(-c3ccccc3)c(=O)[nH]c12 | 5.6% (inactive)
O=C1CN(C(=O)COC(=O)c2cnc(Cl)c(Cl)c2)c2ccccc2N1 | 6.4% (inactive)
CCOC(=O)c1cc2c(nc1NC(=S)Nc1ccccc1)CC(C)(CC)OC2 (centres undefined) | -6.3% (inactive)
O=C(C[n+]1cc(Br)cc2ccccc21)c1ccc(F)cc1 | -5.7% (inactive)
Cc1c(Cl)cccc1NC(=O)[C@@]1(CC(=O)O)CC(/C=C/c2ccccc2)=NO1 | 11% (inactive)
COc1cc(/C=C2/SC(=S)N(Cc3ccccc3)C2=O)cc(OC)c1O | 39.3% (active)
O=C1N(c2ccc(Cl)cc2)C(c2ccc(Cl)cc2)N2CCCN12 (centres undefined) | 0.2% (inactive)
COc1ccc(CNC(=O)c2c[nH]c3c(OC)cc(OC)cc3c2=O)cc1 | -24.3% (inactive)
C=CCn1c(=S)sc2c(=O)[nH]c(C)nc21 | -10.3% (inactive)
Nc1nnc(SCC(=O)NCC(=O)Nc2ccc(F)c(F)c2F)s1 | -11.7% (inactive)
CCN(CC(=O)Nc1ccc2c(c1)OCCO2)Cc1cc(=O)oc2cc(C)c(C)cc12 | 5% (inactive)
CCOC(=O)C1CCN(Cc2coc3ccc(Cl)cc3c2=O)CC1 | -6.6% (inactive)
COc1ccc(Nc2cc(=O)n(-c3ccccc3)c3c2c(=O)n(C)c(=O)n3C)cc1 | 3.3% (inactive)
CCn1c(C)nc2c1C(=O)c1ccccc1C2=O | 1.5% (inactive)
Cc1ccc2cccc(S(=O)(=O)N3CCN(c4ccccc4F)CC3)c2n1 | 22.1% (inactive)

Compound | inhibition
Cc1cc(C)nc(-n2ncc3c2CC(c2ccc(C(C)C)cc2)CC3=O)n1 (centres undefined) | 3.4% (inactive)
CCOC(=O)c1ccc(NC(=S)Nc2cc(C)cc(C)n2)cc1 | -2% (inactive)
Cc1cc([N+](=O)[O-])nn1CCCC(=O)Nc1cccnc1Cl | 6.1% (inactive)
N#Cc1c(-c2ccc(F)cc2)cc(C2CC2)nc1SCC(=O)c1cccs1 | 10.2% (inactive)
CS(=O)(=O)c1sc(C(=O)NC(=S)Nc2ccc(OC(F)(F)F)cc2)c2c1C=CCC2 | -34.5% (inactive)
CCc1ccc(NC(=O)NC(C)c2ccc3c(c2)OCO3)cc1 (centres undefined) | -18.5% (inactive)
CCOC(=O)c1cn[nH]c1NC(=S)Nc1ccccc1 | 60.8% (active)
CCN(Cc1ccccc1)S(=O)(=O)c1cc(C(=O)O)ccc1OC | -17.1% (inactive)
COC(=O)NNC(=O)C1CCC(C)CC1 (centres undefined) | -0.3% (inactive)
Cc1ccc2c(c1)nnc1nnc(SCC(=O)O)n12 | 36.1% (active)
CC1(C)OC(=O)C(=CNC(CO)C(=O)O)C(=O)O1 (centres undefined) | 4.1% (inactive)
Cc1cc(N)n2nc(-c3ccc(C(C)(C)C)cc3)cc2n1 | -9% (inactive)
Cc1ccn2c(=O)c(C(=O)NCCC3=CCCCC3)c(O)nc2c1 | 6.8% (inactive)
CCOC(=O)N1CCC(NC(=O)CN2C(=O)COc3ccc(C(C)(C)C)cc32)CC1 | -21.5% (inactive)
Cc1ccc(NC(=O)COC(=O)C2C3CC4OC(=O)C2C4C3)cc1Cl (centres undefined) | 5.1% (inactive)
Cc1cccc(C(=O)Nc2ccc(C(=O)/C=C/c3cccs3)cc2)c1 | -7.8% (inactive)
CC(C(=O)N1CCc2ccccc21)N(C)CC(=O)Nc1ccc(F)cc1 (centres undefined) | 22.6% (inactive)
CCOC(=O)Cc1csc(NC(=O)CN(C)S(=O)(=O)c2ccc3c(c2)CCC(=O)N3)n1 | -6.4% (inactive)
COc1cccc(CNS(=O)(=O)c2ccc3c(c2)N(C(C)=O)CCS3)c1 | 38.6% (active)
Cc1cc(C)c(SCCc2ccncc2)c(C)c1 | -12.6% (inactive)
CCCCc1ccc(NC(=S)N2CCCC(CO)C2)cc1 (centres undefined) | 7.5% (inactive)
COc1cccc(C(=O)n2ccc(-c3cccs3)n2)c1 | 0.5% (inactive)
COc1ccc(C(C(=O)NC(C)(C)C)N(C(=O)Cn2nnc3ccccc32)c2ccc(C(C)=O)cc2)cc1O (centres undefined) | -15.8% (inactive)
COc1ccccc1C1CCN(C(=S)Nc2ccc(Br)cc2)CC1 | 5.9% (inactive)

Compound | inhibition
Cc1ccc(CN2CCN(Cc3cccc(C)n3)CC2CCO)cc1 (centres undefined) | 4.3% (inactive)
O=C(NCCCN1CCCCC1)C1CC(=O)N(CCc2ccccc2)C1 (centres undefined) | -4.4% (inactive)
Cc1cc(C(F)F)nn1CC(=O)NC1CCCCCC1 | 14% (inactive)
Cc1ccc(S(=O)(=O)Nc2ccc(F)c(S(=O)(=O)N3CCOCC3)c2)cc1 | -6.7% (inactive)
CCS(=O)(=O)N1CCC(N2CCN(c3ccccc3)CC2)CC1 | 15% (inactive)
Cc1cc(C)nc(SCc2nnc(SCC(=O)OC3CCCCC3)o2)n1 | -7.3% (inactive)
CC(=NCc1ccc2c(c1)OCO2)C1=C(O)c2ccccc2C1=O | 82.2% (active)
Cc1cc2ccccn2c1C(=O)c1cccc(F)c1 | 18.3% (inactive)
COc1ccc2c(c1OC)C(=O)N(c1ccc(O)cc1)C2 | -4.8% (inactive)
CCN1/C(=C\c2ccc3ccccc3[n+]2CC)Sc2cc(C)ccc21 | 39.8% (active)
CC(C)Oc1c(Br)cc(Br)cc1/C=N/NC(N)=S | 14.7% (inactive)
O=C(Nc1cc(S(=O)(=O)N2CCOCC2)ccc1OCC(F)(F)F)c1ccc(N2CCCC2=O)cc1 | 2.5% (inactive)
Cc1ccc2occ(/C=N/NC(=O)c3ccccc3C)c(=O)c2c1 | 13% (inactive)
CN1/C(=c2/s/c(=C3/C(=O)N(c4ccccc4)NC3=Nc3ccccc3)n(C)c2=O)C(C)(C)c2ccccc21 | 35% (active)
COc1ccc2c(c1OC)C(=O)N(c1ncn[nH]1)C2 | 39.6% (active)
Cc1cccc(-n2c(O)c(C=Nc3ccccc3N)c(=O)[nH]c2=O)c1 | 14.1% (inactive)
O=C(CN1CCC(NC(=O)C2CC2)CC1)Nc1ccccc1[N+](=O)[O-] | 1.9% (inactive)
COC(=O)[C@H](C(C)C)n1c(C)c(C(C)=O)c(C(C)=O)c1C | -6.9% (inactive)
Cc1ccc(OCCNC(=O)CNC(=O)c2ccc(C)c(C)c2)cc1 | -7.8% (inactive)
COc1ccc(CNC(=O)/C(C#N)=C/c2cccc(OC)c2OC)cc1 | -1.8% (inactive)
CC(Sc1cccc[n+]1[O-])C(=O)Nc1cccc(S(=O)(=O)N2CCOCC2)c1 (centres undefined) | -16.4% (inactive)
COc1ccc([N+](=O)[O-])cc1C1NN=C(c2cccc3ccccc23)S1 (centres undefined) | -10.4% (inactive)
O=C(CC(Cc1ccccc1)C(=O)O)NCCc1ccc2c(c1)OCO2 (centres undefined) | -65.3% (inactive)
O=C(O)C1=CCCN(CCON=C(c2ccccc2)c2ccccc2)C1 | -0.4% (inactive)

Compound | inhibition
CCCc1cc(C(=O)N2CCCC(CO)(CCCc3ccccc3)C2)n(C)n1 (centres undefined) | -5.7% (inactive)
Cc1ccccc1N1CC(C(=O)Nc2nnc(SCCC3OCCO3)s2)CC1=O (centres undefined) | 18.3% (inactive)
Cc1ccc(Cl)c(OCC(=O)N2CCc3ccccc3C2)c1 | -20.2% (inactive)
Cc1ccc(C(C)(C)C)c(OCCCCN2CCCC2)c1 | 10.8% (inactive)
COc1cccc(/C=C2/SC(=S)N(CC(=O)NC3C=CS(=O)(=O)C3)C2=O)c1 (centres undefined) | -52% (inactive)
COc1cccc(CNC(=O)C2CC(=O)N(C3CCCCCCC3)C2)c1 (centres undefined) | -15% (inactive)
c1ccc(CSCCc2ccncc2)cc1 | 39.6% (active)
O=C(CCN1C(=O)c2ccccc2C1=O)NCCN1CCOCC1 | -14.9% (inactive)
CC(=O)Nc1ccc(S(=O)(=O)NCC(=O)OCC(=O)c2ccc[nH]2)cc1 | 5.4% (inactive)
CCc1ccccc1NC(=S)N(CCN1CCCCCC1)Cc1ccco1 | -3.8% (inactive)
CC1CCCCC1NC(=O)c1cn(C)c2ccc(S(=O)(=O)N3CCOCC3)cc2c1=O (centres undefined) | -21.4% (inactive)
Cc1c(C=O)c2ccccn2c1C(=O)c1ccncc1 | 35.9% (active)
O=C(CCCl)Nc1ccc(S(=O)(=O)NCc2ccco2)cc1 | 7.1% (inactive)
O=C(O)CCn1c(O)c(C=C2N=c3ccccc3=N2)sc1=S | -32.1% (inactive)
CC(=O)c1ccc(S(=O)(=O)Nc2ccc(-c3ccc4nncn4n3)cc2)cc1 | -1.5% (inactive)
CN1CCN(CC(=O)C23CC4CC(CC(C4)C2)C3)CC1 | 4.5% (inactive)
CN(C(=O)COc1nnc(-c2cccs2)c(-c2cccs2)n1)c1ccccc1 | -23.1% (inactive)
CCC(=O)c1ccc(OCC(=O)OCC(=O)NC2CCCCCC2)cc1 | 8.3% (inactive)
CC1C(=O)C(C)C(c2ccc(O)cc2)NC1c1ccc(O)cc1 (centres undefined) | 4.6% (inactive)
CC(Oc1ccccc1)C(=O)NN1Cc2ccccc2C1=N (centres undefined) | -9.2% (inactive)
Cc1c(C(=O)NNC(=O)c2ccncc2)oc2ccccc12 | -50.2% (inactive)
COc1c(O)cc2oc(-c3ccc(O)c(O)c3)cc(=O)c2c1O | 40.1% (active)
